The source of these data is PubChem BioAssay AID2685 (National Center for Advancing Translational Sciences (NCATS), 2010).

Molecules are shown by their SMILES. The campaign covered roughly 320,000 compounds. About 2,100 (0.66%) were called active. Inconclusive results (about 53%) are left out. Calls follow the shape of the dose curve; as a rule, active = well fitted inhibition curve with a large enough effect in the signal ratio, with a control signal flat (not every such curve was filed as active); inconclusive = small, poorly fitted or top-dose-only effect, or effect the other way, or a change in a side signal; inactive = flat fitted curve, though single readings scatter; the % refers to the signal ratio. Only a selection was taken, and actives are over-represented in it overall.
Potency is read from the fitted curve at half-maximal effect.

The experiment is described as follows: qHTS Assay for Lipid Storage Modulators in Drosophila S3 Cells.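 As to cell number change: cells counted by Cell Tracker Red CMTPX staining in the red channel.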 As to lipid storage change, negative = inhibition: % is scaled to controls: 0 for no effect and ±100 for the full control effect. The conditions noted are these: BODIPY lipid droplet fluorescence, 18-24 h, cells fed with added oleic acid; cell number change: measured here: cell count max response; series mostly up to 46.1 µM; lipid storage change, negative = inhibition: at the top concentration. Put shortly: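 Drosophila S3 cells loaded with oleic acid (400 uM, as added) and compounds at several concentrations; lipid droplets imaged by 488-nm laser-scanning cytometry, 500–530 nm intensity and object ratio to cell channel. Percent activity normalized to 20 uM Triacsin C.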
(qHTS replaces the single test concentration by a dilution series.)
Regarding `COc1cc(-c2nnc(SC(C)C(=O)Nc3c(C)n(C)n(-c4ccccc4)c3=O)o2)cc(OC)c1OC` (stereo unspecified), the Potency is 25.9 µM (active) and the cell number change was -15.3%.

As to `CC(C)(C)NC(=O)Cn1ccc(=N)c2ccccc21`, the “lipid storage change, negative = inhibition” value was 0.397% (inactive) and the cell number change worked out at -1.29%.

In the case of `Cc1[nH]c2ccccc2c1/C=N/NC(=O)c1cc(C(C)C)[nH]n1`, the “lipid storage change, negative = inhibition” value is -1.1% (inactive) and the cell number change was determined as 17.7%.

As to `COc1ccc(-c2nnc(SCC(=O)O)n2Cc2ccccc2)cc1`, the “lipid storage change, negative = inhibition” value is -23% (inactive) and the cell number change is 16.6%.

On to `CCOc1ccc(N(CC(=O)NCCSCc2ccccc2)S(C)(=O)=O)cc1`, for which the result was inactive and the cell number change amounted to 10.5%.

On to `O=C(COc1ccccc1[N+](=O)[O-])Nc1cc(C(=O)O)cc(C(=O)O)c1`, for which the “lipid storage change, negative = inhibition” value was -2.91% (inactive) and the cell number change amounted to -6.55%.

With `O=C(c1c[nH]c(C(=O)C(Cl)(Cl)Cl)c1)c1ccccc1F`, the “lipid storage change, negative = inhibition” value was -19.6% (inactive) and the cell number change turned out to be -11.6%.

Regarding `O=C1c2ccccc2C(=O)c2c1cccc2N1CCN(Cc2ccccc2)CC1`, the Potency is 18.4 µM (active).

As for `CC(=O)c1sc(NC(=O)c2cc(=O)c3ccccc3o2)nc1C`, the “lipid storage change, negative = inhibition” value was -6.15% (inactive) and the cell number change is -11.4%.

Consider `O=C(NC(Cc1ccccc1)C(=O)O)/C(=C\c1ccccc1)NC(=O)c1ccco1` (stereo unspecified), for which the compound was classed as inactive and the cell number change was found to be -6.67%.

Take `COc1ccc(NC(=O)c2cc(Cl)ccc2Cl)c([N+](=O)[O-])c1`: the “lipid storage change, negative = inhibition” value is 18.3% (inactive) and the cell number change stood at -6.66%.

Take `CCOc1ccc(CNC(=O)C2Cc3cc(S(=O)(=O)N4CCCCC4)ccc3N2C(C)=O)cc1` (stereo unspecified): the “lipid storage change, negative = inhibition” value was -7.83% (inactive) and the cell number change was 8.5%.

On to `CCc1nnc(NC(=O)CCC(=O)NCc2ccc(C)cc2)s1`, for which the compound was called inactive.

As for `O=C(Nc1cccc(O)c1)C(=O)Nc1ccccn1`, the “lipid storage change, negative = inhibition” value was 16% (inactive) and the cell number change is 0.58%.

For `COc1ccc(C)cc1NC(=O)c1ccccc1NS(=O)(=O)c1ccc(Cl)s1`, the “lipid storage change, negative = inhibition” value is 9.92% (inactive).

Take `CCCCCCCC(=O)NN1CCOCC1`: the “lipid storage change, negative = inhibition” value is -8.3% (inactive) and the cell number change is 12.9%.

With `CN1CCC(N2CCCC(C(=O)O)C2)CC1` (stereo unspecified), the Potency is 6.51 µM (active) and the cell number change was 6.8%.

Regarding `CN(C)c1ccc(-c2ccc3c(=O)c4ccccc4n(C)c3c2)cn1`, the Potency was 23.1 µM (active) and the cell number change is -7.49%.

As for `O=C(CCS(=O)(=O)c1ccccc1)Nc1nc2cc3c(cc2s1)OCO3`, the compound was classed as inactive and the cell number change was determined as -2.46%.

Turning to `Fc1ccccc1OCCCCN1CCCCC1`, the “lipid storage change, negative = inhibition” value was -16.9% (inactive) and the cell number change was 6.04%.

In the case of `CCc1cccc(NC(=O)CCCN2C(=O)C(c3ccccc3)Oc3cccnc32)c1` (stereo unspecified), the Potency was 20.6 µM (active) and the cell number change is 12%.

Consider `COc1cc(C(=O)NCC(=O)OCC(=O)Nc2ncc(Cl)cc2Cl)cc(OC)c1OC`, for which the “lipid storage change, negative = inhibition” value is 19.4% (inactive).

For `CNCCCOc1ccc(C)cc1Br`, the Potency is 20.6 µM (active) and the cell number change was determined as -34.9%.

Regarding `Cn1c(C(=O)NCC2CCCO2)cc2c(=O)[nH]c3ccccc3c21` (stereo unspecified), the “lipid storage change, negative = inhibition” value was -0.25% (inactive) and the cell number change amounted to 4.34%.

As to `CN(C)c1ccc(S(=O)(=O)NCC(=O)NCc2ccccc2)cc1[N+](=O)[O-]`, the “lipid storage change, negative = inhibition” value is 24.8% (inactive) and the cell number change was found to be 21.7%.

As to `Cn1nc(-c2ccccc2)cc1NC(=O)Nc1ccccc1F`, the “lipid storage change, negative = inhibition” value is -20.6% (inactive) and the cell number change was -4%.

For the compound `COCCn1c(C(F)(F)F)ccc(NC(=O)c2ccccc2)c1=O`, the Potency was 8.2 µM (active) and the cell number change amounted to 27.8%.

On to `CCCc1nnc(NC(=O)CSc2nc3ccccc3[nH]2)s1`, for which the “lipid storage change, negative = inhibition” value was 3.54% (inactive) and the cell number change was -1.76%.

Consider `O=C(CCN1C(=O)/C(=C/c2cccs2)SC1=S)Nc1ccccc1O`, for which the Potency was 3.66 µM (active) and the cell number change was 13.5%.

On to `CSc1ccccc1NC(=O)C1=CC(c2cccs2)=NS(=O)(=O)N1C`, for which the Potency is 4.11 µM (active) and the cell number change is -26.8%.

As for `Cc1ccc(S(=O)(=O)NCC(=O)OCc2cc(=O)oc3c(C)c(C)ccc23)cc1C`, the “lipid storage change, negative = inhibition” value is 13.6% (inactive) and the cell number change is 11.5%.

As for `CCOC(=O)C1(Cc2cccc(Cl)c2)CCCN(C(=O)c2cc(C)on2)C1` (stereo unspecified), the “lipid storage change, negative = inhibition” value is -14.8% (inactive) and the cell number change was 6.36%.

Turning to `CCn1c(CSc2nc3ccccc3s2)nnc1SCC(=O)c1ccc(O)cc1O`, the compound was called inactive and the cell number change is -7.44%.

On to `CCN1C(=O)N(c2ccc(C(C)=O)cc2)S(=O)(=O)c2ccccc21`, for which the “lipid storage change, negative = inhibition” value is 20.2% (inactive) and the cell number change was 7.75%.

With `COc1ccccc1NC(=S)NCc1ccc(F)cc1`, the Potency was 11.6 µM (active) and the cell number change came to -1.4%.

Take `CC(=O)NNC(=O)CCn1c2c(c3ccccc31)CCCC2`: the “lipid storage change, negative = inhibition” value was -7.9% (inactive) and the cell number change was 1.32%.

For `Cc1cc(NS(=O)(=O)c2ccc(NC(=O)CN3C(=O)c4ccccc4C3=O)cc2)nc(C)n1`, the compound was classed as inactive.

Regarding `COCCCn1c(C(=O)N2CCOCC2)cc2c(=O)n3ccccc3nc21`, the “lipid storage change, negative = inhibition” value was -8.57% (inactive) and the cell number change is 17.7%.

Consider `CCC(CC)C(=O)NCCc1ccc(F)cc1`, for which the Potency is 25.9 µM (active) and the cell number change was determined as 0.621%.

`Cc1ccn(CC(=O)N2CCCC(N3CCN(c4cccc(Cl)c4)CC3)C2)n1` (stereo unspecified): the result was inactive and the cell number change turned out to be 14.6%.

Regarding `CCN1C(=O)/C(=c2\sc3nc(=O)c(Cc4ccccc4)nn3c2=O)c2ccccc21`, the “lipid storage change, negative = inhibition” value was 3.23% (inactive) and the cell number change was 6.19%.

Turning to `Cc1ccccc1-n1ncc2c1CC(C)(C)CC2NC(=O)CCC(F)(F)F` (stereo unspecified), the “lipid storage change, negative = inhibition” value is 3.89% (inactive) and the cell number change turned out to be 7.77%.

Regarding `CSCCC(=O)NC1CC(C)(C)Cc2c1cnn2-c1ccccc1C` (stereo unspecified), the “lipid storage change, negative = inhibition” value was 11.4% (inactive) and the cell number change is 13.5%.

`COc1cc(C#N)ccc1OCC(=O)NCc1cccs1`: the compound was classed as inactive.

Turning to `CN(CC(=O)NCCN1CCN(Cc2ccccc2)CC1)S(=O)(=O)c1cccc2nsnc12`, the “lipid storage change, negative = inhibition” value is -4.25% (inactive) and the cell number change is 3.2%.

As for `Cc1ncsc1C(=O)Nc1cccc(C(F)(F)F)c1`, the “lipid storage change, negative = inhibition” value was 8.39% (inactive) and the cell number change was found to be 22.3%.

`Cc1cc(C(=O)CSc2nn3c(=O)c(C(C)(C)C)nnc3s2)c(C)n1C1CC1`: the compound was called inactive.

As to `O=C(OCC(=O)N(C1CCCCC1)C1CCCCC1)c1ccc(O)cc1`, the result was inactive and the cell number change is 3.31%.

For the compound `CCC(C)(C)NC(=O)CN(C(=O)c1csnn1)c1cccc2c1CCCC2`, the “lipid storage change, negative = inhibition” value was -4.03% (inactive) and the cell number change was -10.5%.
